Laboratory results reported in PubChem BioAssay AID1347416 (National Center for Advancing Translational Sciences (NCATS), 2020).
Hit rate of the full screen: of about 4,100 compounds, about 1,600 (39%) were called active. Roughly 25% stayed inconclusive and do not appear here. Calls come from the whole dose curve; as a rule, active = well fitted inhibition curve with a large enough effect; inconclusive = small, poorly fitted or top-dose-only effect; inactive = no such curve, though single readings can be large or run the other way. This is one part of the list. Where a call stands in place of a potency, no number is given.

Assay: qHTS Validation assay for Inhibitors of Plasmodium falciparum Dd2 growth in vitro; note: nearly all actives have a fitted effect of over 70% in size
Conditions: P. falciparum Dd2 in RBCs, SYBR Green growth, 72 h; series mostly up to 28.7 µM
Summary of the method: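 P. falciparum Dd2-infected red blood cells (2.5% hematocrit, 0.3% parasitemia) grown 72 h at 37 °C under 5% O2 with compounds in a titration, 29 uM to 0.5 nM final. Growth read as SYBR Green-1 fluorescence after ~16 h lysis; artesunate 300 nM as positive control.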
Potency is the fitted concentration of half-maximal effect.

Compound	Potency
CCc1ccc(CNC(=O)C2CCN(c3cc(C(F)(F)F)nc(C)n3)CC2)cc1	inactive
CN(C)C[C@@H]1CN(Cc2ccccc2)C[C@H]1NC(=O)c1ccncn1	inactive
Cc1ccc2nc(-c3ccccc3O)c(Nc3ccccc3C)n2c1	2.37 µM (active)
O=c1c2c([nH]c3ccc(Br)cc13)CCCC2	6.68 µM (active)
CCOC(=O)c1c(C)[nH]c2c1-c1ccccc1C(=O)C2=O	2.37 µM (active)
COc1cc2nc(Nc3ccc(C)c(C)c3)nc(N)c2cc1OC	0.75 µM (active)
Cc1nccn1C1(C(=O)O)CCN(Cc2ccc(-c3ccn[nH]3)o2)CC1	inactive
O=C(CCC1CCCN(C(CO)CO)C1)N1CCN(Cc2ccccc2)CC1 (stereo not drawn)	inactive
CC[C@@H](NC(C)=O)C(=O)N1CCOc2c(cc(-c3cccs3)cc2OC)C1	inactive
Cc1cccc(CC(=O)N2CCCC(n3cc(-c4nc(-c5ccccc5)no4)nn3)C2)c1 (stereo not drawn)	inactive
CCCCc1cc(=O)oc2cc(C)cc(OCC(=O)Nc3cccnc3)c12	0.596 µM (active)
CCOC(=O)c1sc(NC(=O)C2c3ccccc3Oc3ccccc32)c(C(=O)OCC)c1C	2.66 µM (active)
Cc1ccc(Cl)cc1NC(=O)CCn1cnc2ccccc2c1=O	inactive
Cc1ccc(-c2cn3c(n2)N(C(=O)c2sc(C)nc2C)CCC3)cc1	inactive
CN(C)Cc1cc(CC2(NCc3ccc(C#N)cc3)COC2)no1	inactive
CNC(=O)CCn1ncc2cc(OCc3ccccc3-c3ccccc3OC)ccc21	15.3 µM (active)
CC(=O)SC1CC(=O)N(c2c(C)cccc2C)C1=O (stereo not drawn)	inactive
CC(C)(C)n1nnnc1C(c1cc2cc3c(cc2[nH]c1=O)OCO3)N1CCN(c2ccccc2)CC1 (stereo not drawn)	7.5 µM (active)
Cc1nn(CCCC(=O)Nc2ccccc2C(F)(F)F)c(=O)c2nn(-c3ccccc3)c(C)c12	inactive
CC(C(=O)N1CCc2ccccc21)N1CCc2ccccc2C1 (stereo not drawn)	inactive
Fc1cc(F)cc(Cc2nc3nccc(-c4cccs4)n3n2)c1	inactive
Cc1ccc(C)c(NC(=O)CN(C)C(=O)c2ccc(-c3cccc(C(F)(F)F)c3)o2)c1	2.11 µM (active)
F[C@@H]1CN(CC2CC2)C[C@@H]1OCc1nc2ccccc2o1	inactive
CN(C)Cc1cc(C[C@@H]2C[C@H](NCc3ccccc3O)C2(C)C)no1	17.2 µM (active)

Compound	Potency
CC(=O)c1sc2c(c1C)c(=O)n(-c1ccc(Cl)cc1)c(=O)n2Cc1cc(=O)n2cc(Cl)ccc2n1	7.5 µM (active)
COc1ccc(OC)c(-n2c(-c3cccc(O)c3)n[nH]c2=S)c1	4.22 µM (active)
Cc1cccc(-c2cc3nc(C)c(C)c(NCCCn4ccnc4)n3n2)c1	5.31 µM (active)
COc1cc(NC(=O)c2cc([N+](=O)[O-])ccc2NC(=O)CNC2CCCCC2C)cc(OC)c1 (stereo not drawn)	5.96 µM (active)
Cc1ccc(C(=O)N2CCc3nc4cc(-c5ccccc5)[nH]n4c(=O)c3C2)cn1	inactive
Cc1ccc(S(=O)(=O)Nc2ccc(-c3cn4ccc(C)cc4n3)cc2)cc1	6.68 µM (active)
CC(=O)Nc1cccc(-c2cn(C)c(=O)n3cc(COc4ccccc4)nc23)c1	inactive
COc1ccccc1N1CCN(C(=O)c2ccc3c(c2)N(Cc2cc(C)ccc2C)C(=O)c2ccccc2S3(=O)=O)CC1	9.44 µM (active)
Cc1cc(C(=O)Nc2cc(C)n(Cc3ccc(Cl)cc3)n2)no1	inactive
CCCN1CCN(C(=O)c2cc3c(s2)CCN(C(=O)c2ccc(F)cc2)C3)CC1	inactive
CCN(c1ccccc1)S(=O)(=O)c1ccc(NC(=O)c2cc(=O)c3cc(C)ccc3o2)cc1	inactive
Cc1c(C#N)c(N)nc(Cl)c1C#N	inactive
CN1C(=O)C2(c3ccccc31)N(C)CC(c1ccccc1)C21SC(=S)N(Cc2ccco2)C1=O (stereo not drawn)	13.3 µM (active)
O=C([C@@H]1C[C@H](Oc2cccnc2)CN1C(=O)NCCc1ccccc1)N1CCOCC1	inactive
COc1ccc(C2CC(c3cccs3)=NN2C(=O)c2ccc(Br)o2)cc1 (stereo not drawn)	5.31 µM (active)
C[C@]1(CO)[C@H]2Cc3sc(NC(=O)c4cccc(F)c4)nc3[C@@H](CC(=O)N3CCOCC3)[C@]2(C)CC[C@H]1O	8.41 µM (active)
CCc1noc(-c2ccn3c(CNC(=O)COc4cccc(C)c4)nnc3c2)n1	inactive
CNCC(=O)N1C[C@@H](C(=O)O)[C@H](c2ccccc2)C1	inactive
CCOc1cccc(CN2C[C@@H]3C(=O)N(CCN4CCc5ccccc5C4)C(=O)[C@@H]3C2)c1	inactive
COCCN1C(=O)CS(=O)(=O)C12CCN(C(=O)c1cc(C)ccc1C)CC2	inactive
CN(Cc1ccccc1)Cc1ccccc1OCC(O)CN1CCCCC1 (stereo not drawn)	1.5 µM (active)
COc1ccc(NC(=O)c2cccc3c2CCN3C(=O)Nc2ccc(F)cc2)c(C)c1	inactive
CC(C)c1noc(-c2cccn3c(CNC(=O)c4ccc(F)cc4Cl)nnc23)n1	inactive
COc1ccccc1CNC(=O)[C@@H](C)C1CC[C@@]2(C)CC[C@H](NC(=O)c3cncnc3)[C@@H](C)[C@@H]2[C@H]1O (stereo partly drawn)	2.37 µM (active)

Compound	Potency
CCc1ccc(S(=O)(=O)Nc2cc(-c3cn4ccccc4n3)ccc2C)cc1	inactive
O=C(CCS(=O)(=O)c1cc(Br)cc2c1N(C(=O)C1CC1)CC2)N1CCN(c2cccc(Cl)c2)CC1	13.3 µM (active)
COc1cccc(-c2cc(C(=O)NCC34CCC=C3N(C)C(=O)CC4)[nH]n2)c1 (stereo not drawn)	inactive
COc1ccc(Br)cc1C1C(C(=O)Nc2ccc(C)cc2C)=C(C)Nc2ncnn21 (stereo not drawn)	inactive
COc1ccc(-c2noc(-c3cccn3CC(=O)Nc3ccccc3)n2)cc1F	2.37 µM (active)
CCOC(=O)Cc1csc(NC(=S)NC(=O)c2ccc(C)cc2)n1	inactive
CC(C)OCCCNc1sc(S(=O)(=O)c2ccccc2)nc1S(=O)(=O)c1ccc(Cl)cc1	0.266 µM (active)
O=C(N/N=C(\c1ccccc1)c1cccnc1)c1cccc(F)c1	4.22 µM (active)
O=C(CN(C(=O)c1cccc([N+](=O)[O-])c1)C1CCCCC1)Nc1ccc(Cl)c([N+](=O)[O-])c1	13.3 µM (active)
CCc1nc2c(c(-c3ccc(Cl)cc3)n1)CCN(CC1CCCCC1)CC2	inactive
COc1cccc(-c2ccc3c(n2)CNC(=O)CO3)c1	inactive
CC(C)CNC(=O)C(C)(C)Oc1nn(CC2CC2)c2ccc(CN3CCCC3)cc12	19.3 µM (active)
CCc1noc(-c2nc(-c3ccc(OC)c(OC)c3)no2)n1	inactive
Cc1ccc2nc(-c3ccc(Cl)c(NC(=O)c4cccnc4)c3)oc2c1	inactive
Cc1cccc(NC2=C(NC(=O)c3ccccc3)C(=O)c3ccccc3C2=O)c1	0.944 µM (active)
CC(C)(C)OC(=O)N1CCC(c2c(C(=O)NCCN3CCc4ccccc4C3)cnn2-c2ccc(F)cc2F)CC1	5.31 µM (active)
O=C(CCl)N(c1ccccc1)c1c[nH]c2ccccc12	2.11 µM (active)
COCCN1C(=O)c2ccccc2C(C(=O)Nc2nc3ccccc3[nH]2)C12CCCC2 (stereo not drawn)	4.22 µM (active)
OC(c1ccc(Cl)cc1)C(CN1CCOCC1)c1ccccc1 (stereo not drawn)	2.99 µM (active)
COc1ccccc1N1CCN(CCCNC(=O)c2cnn(-c3ccccc3Cl)c2C2CCN(C(=O)OC(C)(C)C)CC2)CC1	2.37 µM (active)
Cc1cc(Nc2ccc(Cl)cc2)nc(NCc2ccccc2)n1	0.422 µM (active)
O=C(O)Cc1sc(Nc2ccccc2Cl)nc1-c1ccccc1	inactive
CC(=O)Nc1ccc(/C(C)=N\NC(=O)c2ccc(-c3ccccc3)cc2)cc1	inactive
CC(=O)Nc1ccc(Nc2cc(C)nc(Nc3ccc(NC(C)=O)cc3)n2)cc1	3.35 µM (active)

Compound	Potency
COCC1CN(C)CC12CCN(C(=O)CC1=CCCCC1)CC2 (stereo not drawn)	inactive
COc1ccc(C2=NOC3(CCN([S+](=O)([O-])c4cccc(OC)c4)C3)C2)cc1 (stereo not drawn)	inactive
Cc1oc2ccc(O)c(CN(C)Cc3ccccc3)c2c1C(=O)Nc1ccccc1	2.37 µM (active)
O=C(c1ccccc1Cl)N1CCc2nc(-c3ccccc3)nc(-c3ccc(Cl)cc3)c2C1	inactive
Cc1ccc2nc(CCc3ccc(N)cc3)[nH]c2c1	inactive
Cc1ccc(OCC(=O)Nc2ccccc2C(=O)OCc2cc(=O)n3ccsc3n2)cc1	inactive
CC(=O)Nc1cc(-c2ccccc2)ccc1O	4.73 µM (active)
Cc1ccc(C)c(N2CCN(CCCNC(=O)c3cnn(-c4ccc(F)cc4)c3C3CCN(C(=O)OC(C)(C)C)CC3)CC2)c1	2.66 µM (active)
CCNC(=O)N1CC[C@H]2CC(=O)N([C@H](C(N)=O)C(C)C)CC[C@H]2C1	inactive
Cc1ccc(-n2cc(CNCCc3ncc(C)[nH]3)c(-c3ccc(F)cc3)n2)cc1	15 µM (active)
Cc1ccc(CN2CCCN(Cc3ccncc3)C(c3ccccc3)CC(=O)NCC2)o1 (stereo not drawn)	7.5 µM (active)
Cc1ccc(Nc2cc(C)nn2-c2nc(C)cc(C)n2)cc1	6.68 µM (active)
O=C(NCC1CC1)c1cccc(OC2CN(CC3CC=CCC3)C2)c1 (stereo not drawn)	inactive
CN1c2cc(C(=O)NCc3ccc(F)cc3)ccc2C(=O)N2CCCCCC21 (stereo not drawn)	inactive
Cn1cnc(S(=O)(=O)N2CCCOCCNC(=O)[C@@H]3CCC[C@@H]32)c1	inactive
CCc1ccc(NC(=O)C(=O)NCC(c2ccc3c(c2)OCO3)N2CCOCC2)cc1 (stereo not drawn)	inactive
COc1cc(Nc2ncncc2-c2nc(-c3ccccc3)no2)cc(OC)c1OC	inactive
CC(C)C(=O)OCC(=O)[C@@]12O[C@H](C3CCCCC3)O[C@@H]1C[C@H]1[C@@H]3CCC4=CC(=O)C=C[C@]4(C)[C@H]3[C@@H](O)C[C@@]12C	2.66 µM (active)
Cc1cc(Cl)c(S(=O)(=O)N2CCN(c3ccccn3)CC2)cc1OCC(=O)NC1CCCCC1	0.668 µM (active)
COCCN1Cc2ccc(NCC(C)C)nc2C(C)(C(=O)Nc2ccncc2)C1 (stereo not drawn)	21.7 µM (active)
CC(C)(C)OC(=O)N1CCC(c2c(C(=O)NCCN3CCC(Cc4ccccc4)CC3)cnn2-c2ccc(F)cc2)CC1	5.31 µM (active)
